Measurements as given in PubChem BioAssay AID1159580 (chemical genetic matrix, 2015).
Values joined by “and” are separate entries in the source; they are usually repeats but may differ in a detail not shown here. Identical values can stand only once. In all, about 5,500 compounds went through this assay and about 2,000 (36%) were called active. Another 18% or so got no clear call; they are omitted. Cut-off read from the data, not from the text of the source: active = normalized growth mostly below about 0.91 (no sharp cut-off); inconclusive = no clear call, values can overlap the other calls; inactive = mostly above about 0.92. This is one part of the list.

Assay: chemical genetic growth profiling, strain panel (AID 1159580);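 note: tested at 20 µM; growth read once vehicle control cultures reached saturation at 30 °C; 1 = growth at the plate median or of vehicle wells; lower values mean less growth of the strain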
Details: S. cerevisiae deletion strains, growth OD

Measured: normalized growth

C[C@H]1c2cccc(O)c2C(O)=C2C(=O)[C@]3(O)C(O)=C(C(N)=O)C(=O)[C@@H](N(C)C)[C@@H]3[C@@H](O)[C@@H]21
inactive: locus YAL021C, strain ccr4, stronger effect = lower value 0.991 | locus YAL026C, strain drs2, stronger effect = lower value 0.978 | locus YAL030W, strain snc1, stronger effect = lower value 0.976 | locus YBL061C, strain skt5, stronger effect = lower value 0.995 | locus YBR009C, strain hhf1, stronger effect = lower value 0.958 | locus YBR021W, strain FUR4, stronger effect = lower value 0.884 | locus YBR023C, strain chs3, stronger effect = lower value 0.987 | locus YBR171W, strain sec66, stronger effect = lower value 0.956 | locus YBR229C, strain ROT2, stronger effect = lower value 1 | locus YBR231C, strain swc5, stronger effect = lower value 0.979 | locus YBR279W, strain paf1, stronger effect = lower value 0.988 | locus YCL011C, strain gbp2, stronger effect = lower value 0.971 | locus YCL016C, strain dcc1, stronger effect = lower value 1.02 | locus YCL029C, strain bik1, stronger effect = lower value 0.953 | locus YCL069W, strain vba3, stronger effect = lower value 0.956 | locus YCR088W, strain abp1, stronger effect = lower value 0.985 | locus YDL005C, strain med2, stronger effect = lower value 0.998 | locus YDL035C, strain GPR1, stronger effect = lower value 0.963 | locus YDL040C, strain nat1, stronger effect = lower value 0.975 | locus YDL074C, strain BRE1, stronger effect = lower value 0.963 | locus YDL101C, strain DUN1, stronger effect = lower value 0.984 | locus YDL185W, strain tfp1, stronger effect = lower value 0.954 | locus YDL192W, strain arf1, stronger effect = lower value 0.966 | locus YDR001C, strain nth1, stronger effect = lower value 0.984 | locus YDR069C, strain doa4, stronger effect = lower value 0.973 | locus YDR101C, strain arx1, stronger effect = lower value 1.01 | locus YDR137W, strain rgp1, stronger effect = lower value 0.962 | locus YDR159W, strain sac3, stronger effect = lower value 0.951 | locus YDR162C, strain NBP2, stronger effect = lower value 0.978 | locus YDR195W, strain ref2 0.979 | locus YDR297W, strain sur2, stronger effect = lower value 0.991 | locus YDR318W, strain mcm21, stronger effect = lower value 0.961 | locus YDR334W, strain swr1, stronger effect = lower value 0.944 | locus YDR335W, strain msn5, stronger effect = lower value 0.988 | locus YDR388W, stronger effect = lower value 0.98 | locus YDR392W, strain spt3, stronger effect = lower value 0.911 | locus YDR502C, strain sam2, stronger effect = lower value 0.979 | locus YEL003W, strain gim4, stronger effect = lower value 0.978 | locus YEL037C, strain rad23, stronger effect = lower value 0.975 | locus YEL061C, strain CIN8 (second series), stronger effect = lower value 0.971 | locus YEL061C, strain CIN8, stronger effect = lower value 0.984 | locus YER015W, strain faa2, stronger effect = lower value 0.977 | locus YER016W, strain bim1, stronger effect = lower value 1.01 | locus YER110C, stronger effect = lower value 0.965 | locus YER111C, strain swi4, stronger effect = lower value 0.995 | locus YER155C, strain BEM2 (second series), stronger effect = lower value 0.886 | locus YER155C, strain BEM2, stronger effect = lower value 1.01 | locus YER167W, strain BCK2, stronger effect = lower value 0.994 | locus YFR010W, strain ubp6, stronger effect = lower value 0.955 | locus YGL078C, strain dbp3, stronger effect = lower value 0.968 | locus YGL086W, strain mad1, stronger effect = lower value 0.992 | locus YGL167C, strain pmr1, stronger effect = lower value 0.965 | locus YGL173C, strain kem1, stronger effect = lower value 0.975 | locus YGL227W, strain vid30, stronger effect = lower value 0.987 | locus YGL240W, strain doc1, stronger effect = lower value 0.96 | locus YGL253W, strain hxk2, stronger effect = lower value 0.988 | locus YGR135W, strain pre9, stronger effect = lower value 0.923 | locus YGR229C, strain SMI1, stronger effect = lower value 0.983 | locus YGR252W, strain gcn5, stronger effect = lower value 0.93 | locus YHR013C, strain ard1, stronger effect = lower value 1.05 | locus YHR027C, strain rpn1, stronger effect = lower value 0.98 | locus YHR030C, strain SLT2, stronger effect = lower value 0.996 and 1.03 | locus YHR079C, strain IRE1 (second series), stronger effect = lower value 0.978 | locus YHR079C, strain IRE1, stronger effect = lower value 1.03 | locus YHR094C, strain hxt1, stronger effect = lower value 0.987 | locus YHR129C, strain ARP1, stronger effect = lower value 0.994 | locus YHR142W, strain chs7, stronger effect = lower value 0.998 | locus YHR200W, strain rpn10, stronger effect = lower value 0.97 | locus YIL066C, strain RNR3, stronger effect = lower value 0.974 | locus YIL073C, strain SPO22, stronger effect = lower value 0.751 | locus YIL125W, strain kgd1, stronger effect = lower value 0.983 | locus YIR030C, strain dcg1, stronger effect = lower value 0.961 | locus YJL092W, strain hpr5, stronger effect = lower value 0.991 | locus YJL095W, strain BCK1 (second series), stronger effect = lower value 0.979 | locus YJL095W, strain BCK1, stronger effect = lower value 0.929 and 1.03 | locus YJL115W, strain asf1, stronger effect = lower value 0.963 | locus YJL129C, strain trk1, stronger effect = lower value 0.991 | locus YJL134W, strain LCB3, stronger effect = lower value 1 | locus YJL154C, strain vps35, stronger effect = lower value 0.983 | locus YJL164C, strain tpk1, stronger effect = lower value 0.976 | locus YJL166W, strain qcr8, stronger effect = lower value 0.944 | locus YJL168C, strain set2, stronger effect = lower value 0.985 | locus YJL187C, strain SWE1 (second series), stronger effect = lower value 0.97 | locus YJR043C, strain POL32, stronger effect = lower value 0.958 | locus YJR066W, strain TOR1, stronger effect = lower value 0.928 | locus YKL009W, strain mrt4, stronger effect = lower value 0.967 | locus YKL068W, stronger effect = lower value 0.986 | locus YKL085W, strain MDH1 (second series), stronger effect = lower value 0.972 | locus YKL085W, strain MDH1, stronger effect = lower value 0.972 | locus YKL160W, strain elf1, stronger effect = lower value 0.992 | locus YKL190W, strain CNB1, stronger effect = lower value 0.988 | locus YKR001C, strain vps1, stronger effect = lower value 0.942 | locus YKR026C, strain gcn3, stronger effect = lower value 0.972 | locus YKR091W, strain srl3, stronger effect = lower value 0.985 | locus YLL001W, strain dnm1, stronger effect = lower value 0.974 | locus YLL026W, stronger effect = lower value 0.991 | locus YLL041C, strain sdh2, stronger effect = lower value 0.973 | locus YLR027C, strain aat2, stronger effect = lower value 0.998 | locus YLR039C, strain RIC1, stronger effect = lower value 0.971 | locus YLR058C, strain SHM2, stronger effect = lower value 0.976 | locus YLR102C, strain apc9, stronger effect = lower value 0.968 | locus YLR113W, strain HOG1, stronger effect = lower value 1.08 | locus YLR221C, strain rsa3, stronger effect = lower value 0.962 | locus YLR258W, strain gsy2, stronger effect = lower value 0.978 | locus YLR262C, strain YPT6 (second series), stronger effect = lower value 0.936 | locus YLR262C, strain YPT6, stronger effect = lower value 0.967 | locus YLR268W, strain sec22, stronger effect = lower value 0.955 | locus YLR320W, strain mms22, stronger effect = lower value 0.944 | locus YLR330W, strain CHS5, stronger effect = lower value 0.979 | locus YLR342W, strain FKS1 (second series), stronger effect = lower value 0.859 | locus YLR342W, strain FKS1, stronger effect = lower value 0.977 | locus YLR357W, strain rsc2, stronger effect = lower value 0.911 | locus YLR370C, strain arc18, stronger effect = lower value 0.982 | locus YLR371W, strain rom2, stronger effect = lower value 0.963 | locus YLR384C, strain iki3, stronger effect = lower value 1 | locus YLR418C, strain cdc73, stronger effect = lower value 0.91 | locus YML016C, strain PPZ1, stronger effect = lower value 0.979 | locus YML032C, strain rad52, stronger effect = lower value 0.984 | locus YML120C, strain ndi1, stronger effect = lower value 0.97 | locus YML124C, strain tub3, stronger effect = lower value 0.993 | locus YMR058W, strain fet3, stronger effect = lower value 0.947 | locus YMR078C, strain ctf18, stronger effect = lower value 0.963 | locus YMR125W, strain sto1, stronger effect = lower value 0.958 | locus YMR129W, stronger effect = lower value 0.989 | locus YMR205C, strain PFK2, stronger effect = lower value 0.992 | locus YMR223W, strain ubp8, stronger effect = lower value 0.922 | locus YMR231W, strain pep5, stronger effect = lower value 0.989 | locus YMR307W, strain GAS1, stronger effect = lower value 1.08 | locus YNL067W, strain RPL9B, stronger effect = lower value 0.939 | locus YNL071W, strain lat1, stronger effect = lower value 0.975 | locus YNL183C, strain NPR1, stronger effect = lower value 0.987 | locus YNL209W, strain ssb2, stronger effect = lower value 0.985 | locus YNL233W, strain BNI4, stronger effect = lower value 0.939 | locus YNL248C, strain rpa49, stronger effect = lower value 0.95 | locus YNL250W, strain rad50, stronger effect = lower value 0.966 | locus YNL271C, strain bni1, stronger effect = lower value 0.981 | locus YNL298W, strain CLA4, stronger effect = lower value 0.969 | locus YNL307C, strain MCK1, stronger effect = lower value 0.973 | locus YNL322C, strain KRE1 (second series), stronger effect = lower value 0.969 | locus YNL322C, strain KRE1, stronger effect = lower value 0.991 | locus YNR049C, strain mso1, stronger effect = lower value 0.984 | locus YNR052C, strain pop2, stronger effect = lower value 0.979 | locus YOL012C, strain htz1 1.14 | locus YOL147C, strain pex11, stronger effect = lower value 0.988 | locus YOR001W, strain rrp6, stronger effect = lower value 0.923 | locus YOR061W, strain CKA2, stronger effect = lower value 0.993 | locus YOR069W, strain VPS5, stronger effect = lower value 0.998 | locus YOR070C, strain gyp1, stronger effect = lower value 0.99 | locus YOR080W, strain dia2, stronger effect = lower value 0.982 | locus YOR083W, strain WHI5, stronger effect = lower value 1 | locus YOR106W, strain vam3, stronger effect = lower value 0.965 | locus YOR136W, strain idh2, stronger effect = lower value 0.98 | locus YOR144C, strain elg1, stronger effect = lower value 0.995 | locus YOR184W, strain ser1, stronger effect = lower value 0.939 | locus YOR231W, strain MKK1, stronger effect = lower value 1.06 | locus YOR265W, strain rbl2, stronger effect = lower value 0.992 | locus YOR270C, strain vph1, stronger effect = lower value 0.943 | locus YOR290C, strain snf2, stronger effect = lower value 1 | locus YOR316C, strain cot1, stronger effect = lower value 0.973 | locus YPL051W, strain arl3, stronger effect = lower value 0.993 | locus YPL055C, strain LGE1, stronger effect = lower value 0.866 | locus YPL078C, strain atp4, stronger effect = lower value 0.999 | locus YPL106C, strain sse1, stronger effect = lower value 0.912 | locus YPL240C, strain hsp82, stronger effect = lower value 0.984 | locus YPL241C, strain CIN2, stronger effect = lower value 0.998 | locus YPL256C, strain CLN2, stronger effect = lower value 1.05 | locus YPR119W, strain clb2, stronger effect = lower value 0.98 | locus YPR141C, strain kar3, stronger effect = lower value 0.965 | locus YPR163C, strain tif3, stronger effect = lower value 0.985 | locus YPR167C, strain met16, stronger effect = lower value 0.982
active: locus YGL248W, strain PDE1, stronger effect = lower value 0.854 | strain wtn01, stronger effect = lower value 0.891
